Data taken from PubChem BioAssay (NCI).
This is part of a sample that, as a whole, favours compounds with a hit. Of some 79,000 tested, about 15% had one in any assay. Activity calls are given as the source filed them. Rule as the data show it: active = growth inhibition above about 70%; inactive = the rest.

Key:
[1] = NCI Yeast Anticancer Drug Screen. Data for the rad52 strain (AID 147);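 also: 0% = growth of vehicle-treated control cultures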; settings: S. cerevisiae rad52 mutant growth inhibition, active compounds read high
Outline: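 Inhibition of yeast growth, referenced to vehicle controls, was the measured output for a strain with defective DNA damage repair.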

[2] = NCI Yeast Anticancer Drug Screen. Data for the wt1 strain (AID 149);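 also: 0% = growth of vehicle-treated wt1 cultures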; settings: S. cerevisiae wt1 strain (SPY 50644) growth inhibition, active compounds read high
Outline: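 Yeast wt1 strain exposed to compounds; growth inhibition measured relative to vehicle-treated controls.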

[3] = NCI Yeast Anticancer Drug Screen. Data for the rad50EPP+ strain (AID 151);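 also: 0% = growth of vehicle-treated control cultures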; settings: S. cerevisiae rad50 mutant strain, active compounds read high
Outline: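 Genetically defined yeast (rad50EPP+, DNA damage repair alteration) is grown with compound, and inhibition of growth is expressed relative to vehicle-treated controls.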

[4] = NCI Yeast Anticancer Drug Screen. Data for the mgt1 strain (AID 153); settings: S. cerevisiae mgt1 mutant growth inhibition, active compounds read high
Outline: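 In the mgt1 strain, test compounds were added and growth inhibition was determined relative to vehicle-treated controls.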

[5] = NCI Yeast Anticancer Drug Screen. Data for the rad50 strain (AID 155);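 also: 0% = growth of vehicle-only cultures of the same strain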; settings: S. cerevisiae rad50 strain growth inhibition, active compounds read high
Outline: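 Yeast carrying a defined DNA repair defect were exposed to test compounds, and growth was compared with vehicle-treated controls to give percent inhibition.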

[6] = NCI Yeast Anticancer Drug Screen. Data for the mec2-1 strain (AID 157); settings: S. cerevisiae mec2-1 strain, active compounds read high
Outline: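 Each compound was tested on mec2-1 yeast, a strain altered in DNA damage repair or cell cycle control. Growth inhibition is reported relative to vehicle.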

[7] = NCI Yeast Anticancer Drug Screen. Data for the rad14 strain (AID 159);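 also: 0% = growth of vehicle-treated control cultures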; settings: S. cerevisiae rad14 strain growth inhibition, active compounds read high
Outline: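 Yeast cells carrying a defined DNA-repair defect were exposed to compounds, and growth inhibition was calculated relative to vehicle-treated control cultures.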

[8] = NCI Yeast Anticancer Drug Screen. Data for the sgs1 mgt1 strain (AID 161);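 also: 0% = growth of cultures given vehicle only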; settings: S. cerevisiae sgs1 mgt1 strain, active compounds read high
Outline: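 Mutant yeast exposed to compound; growth scored against vehicle-only wells.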

[9] = NCI Yeast Anticancer Drug Screen. Data for the CLN2oe strain (AID 163);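 also: 0% = growth of vehicle-only control cultures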; settings: S. cerevisiae CLN2oe strain, active compounds read high
Outline: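 First, the altered yeast strain was treated with each compound; second, its growth was measured; finally, inhibition was derived by comparison with vehicle controls.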

[10] = NCI Yeast Anticancer Drug Screen. Data for the cln2 rad14 strain (AID 165);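 also: 0% = growth equal to vehicle treated cultures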; settings: S. cerevisiae cln2 rad14 strain, active compounds read high
Outline: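 Test compounds were added to cln2 rad14 yeast cultures; inhibition of growth was then determined by comparison with vehicle treatment.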

[11] = NCI Yeast Anticancer Drug Screen. Data for the bub3 strain (AID 167); settings: S. cerevisiae bub3 mutant strain, active compounds read high
Outline: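 Compounds were applied to a genetically altered yeast strain carrying a cell-cycle control defect. Growth inhibition was scored against vehicle-treated controls.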

[12] = NCI Yeast Anticancer Drug Screen. Data for the wt2 strain (AID 169);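 also: 0% = growth of vehicle-treated yeast cultures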; settings: S. cerevisiae wt2 strain growth inhibition, active compounds read high
Outline: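 The panel's yeast strains carry defined changes in DNA repair or cell cycle genes. Each strain is grown with compound, and growth loss is scored relative to vehicle.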

[13] = NCI Yeast Anticancer Drug Screen. Data for the mlh1 strain (AID 171);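 also: 0% = growth of vehicle-treated control cultures of the same strain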; settings: S. cerevisiae mlh1 strain growth inhibition, active compounds read high
Outline: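 Inhibition values reflect reduced yeast growth in the presence of compound, referenced to vehicle controls, using a strain chosen for its alteration in DNA repair or cell cycle control.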

[14] = NCI Yeast Anticancer Drug Screen. Data for the sgs1 strain (AID 173);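 also: 0% = growth of vehicle-only control cultures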; settings: S. cerevisiae sgs1 mutant, active compounds read high
Outline: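 Vehicle-treated cultures served as reference for growth inhibition of a yeast strain altered in DNA damage repair or cell cycle control after compound exposure.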

[15] = NCI Yeast Anticancer Drug Screen. Data for the mlh1 rad18 strain (AID 175); settings: S. cerevisiae mlh1 rad18 strain growth inhibition, active compounds read high
Outline: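 Inhibition values reflect reduced growth of mutant yeast versus vehicle-treated controls following compound exposure; the mutations affect DNA damage repair.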

[16] = NCI Yeast Anticancer Drug Screen. Data for the rad18 strain (AID 177); settings: S. cerevisiae rad18 mutant growth inhibition, active compounds read high
Outline: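 Steps: expose repair-mutant yeast to compound; measure growth; express as inhibition relative to vehicle control.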

[17] = at 5.0 µM (retest, dose inferred, filed as 0.5)
[18] = at 50.0 µM (retest, dose inferred, filed as 5.0)

Measured: growth inhibition

O=C1/C(=C/c2ccccc2)CCCC1CN1CCCCC1 (stereo unspecified)
inactive: [1]; at 1.2 µM 13% | [1]; at 3.7 µM 35% | [1]; at 11.0 µM 56% | [2]; at 1.2 µM 10% | [2]; at 3.7 µM 19% | [2]; at 11.0 µM 28% | [2]; at 33.0 µM 31% | [2]; at 100.0 µM 34% | [3]; at 1.2 µM -2% | [3]; at 3.7 µM -1% | [3]; at 11.0 µM 15% | [3]; at 33.0 µM 46% | [3]; at 100.0 µM 51% | [4]; at 1.2 µM 16% | [4]; at 3.7 µM 44% | [4]; at 11.0 µM 59% | [5]; at 1.2 µM 13% | [5]; at 3.7 µM 26% | [5]; [17] 29% | [5]; at 11.0 µM 39% | [5]; at 33.0 µM 61% | [5]; at 100.0 µM 68% | [6]; at 1.2 µM 16% | [6]; at 3.7 µM 22% | [6]; [17] 32% | [6]; at 11.0 µM 34% | [6]; at 33.0 µM 48% | [6]; at 100.0 µM 57% | [7]; at 1.2 µM 48% | [8]; [17] 40% | [9]; at 1.2 µM 40% | [9]; at 3.7 µM 59% | [9]; at 11.0 µM 67% | [10]; [17] 65% | [10]; [18] 69% | [11]; at 1.2 µM 30% | [11]; at 3.7 µM 53% | [11]; [17] 12% | [12]; at 1.2 µM 19% | [12]; at 3.7 µM 31% | [12]; at 11.0 µM 51% | [13]; at 1.2 µM 4% | [13]; at 3.7 µM 16% | [13]; at 11.0 µM 26% | [13]; at 33.0 µM 34% | [13]; at 100.0 µM 38% | [14]; at 1.2 µM 29% | [14]; at 3.7 µM 42% | [14]; at 11.0 µM 67% | [15]; [17] 43% | [16]; at 1.2 µM 34% | [16]; at 3.7 µM 59%
active: [1]; at 33.0 µM 72% | [1]; at 100.0 µM 78% | [4]; at 33.0 µM 85% | [4]; at 100.0 µM 96% | [5]; [18] 79% | [5]; at 50.0 µM 72.3% | [6]; [18] 74% | [6]; at 50.0 µM 75.2% | [7]; at 3.7 µM 70% | [7]; at 11.0 µM 92% | [7]; at 33.0 µM 98% | [7]; at 100.0 µM 98% | [8]; [18] 80% | [8]; at 50.0 µM 85.7% | [9]; at 33.0 µM 80% | [9]; at 100.0 µM 83% | [10]; at 50.0 µM 75.4% | [11]; at 11.0 µM 79% | [11]; at 33.0 µM 95% | [11]; [18] 83% | [11]; at 50.0 µM 82.9% | [11]; at 100.0 µM 97% | [12]; at 33.0 µM 79% | [12]; at 100.0 µM 87% | [14]; at 33.0 µM 86% | [14]; at 100.0 µM 91% | [15]; [18] 75% | [15]; at 50.0 µM 74.7% | [16]; at 11.0 µM 74% | [16]; at 33.0 µM 83% | [16]; at 100.0 µM 90%

Cc1ccc2c(c1)C1(SC(C)C(=O)N1c1ccc(Cl)cc1)C(=O)N2 (stereo unspecified)
inactive: [1]; at 1.2 µM 0% | [1]; at 3.7 µM 4% | [1]; at 11.0 µM 16% | [2]; at 1.2 µM 0% | [2]; at 3.7 µM 5% | [2]; at 11.0 µM 4% | [2]; at 33.0 µM 55% | [3]; at 1.2 µM -2% | [3]; at 3.7 µM -1% | [3]; at 11.0 µM 1% | [3]; at 33.0 µM -2% | [3]; at 100.0 µM -3% | [4]; at 1.2 µM -5% | [4]; at 3.7 µM -6% | [4]; at 11.0 µM 3% | [5]; at 1.2 µM -2% | [5]; at 3.7 µM 1% | [5]; [17] 12% | [5]; at 11.0 µM 9% | [6]; at 1.2 µM -2% | [6]; at 3.7 µM 5% | [6]; [17] -12% | [6]; at 11.0 µM 12% | [6]; [18] 17% | [7]; at 1.2 µM -3% | [7]; at 3.7 µM 3% | [7]; at 11.0 µM 12% | [8]; [17] 8% | [9]; at 1.2 µM -1% | [9]; at 3.7 µM -11% | [9]; at 11.0 µM 4% | [10]; [17] 4% | [10]; [18] 49% | [11]; at 1.2 µM 3% | [11]; at 3.7 µM 10% | [11]; [17] 19% | [11]; at 11.0 µM 30% | [12]; at 1.2 µM -2% | [12]; at 3.7 µM 1% | [12]; at 11.0 µM 8% | [13]; at 1.2 µM -1% | [13]; at 3.7 µM 3% | [13]; at 11.0 µM 17% | [14]; at 1.2 µM 2% | [14]; at 3.7 µM 7% | [14]; at 11.0 µM 25% | [15]; [17] 51% | [16]; at 1.2 µM 4% | [16]; at 3.7 µM 17% | [16]; at 11.0 µM 54%
active: [1]; at 33.0 µM 96% | [1]; at 100.0 µM 99% | [2]; at 100.0 µM 99% | [4]; at 33.0 µM 94% | [4]; at 100.0 µM 99% | [5]; at 33.0 µM 94% | [5]; [18] 97% | [5]; at 50.0 µM 98.8% | [5]; at 100.0 µM 99% | [6]; at 33.0 µM 85% | [6]; at 50.0 µM 98.5% | [6]; at 100.0 µM 99% | [7]; at 33.0 µM 96% | [7]; at 100.0 µM 99% | [8]; [18] 94% | [8]; at 50.0 µM 99.4% | [9]; at 33.0 µM 91% | [9]; at 100.0 µM 99% | [10]; at 50.0 µM 97.7% | [11]; at 33.0 µM 90% | [11]; [18] 88% | [11]; at 50.0 µM 74.5% | [11]; at 100.0 µM 99% | [12]; at 33.0 µM 98% | [12]; at 100.0 µM 99% | [13]; at 33.0 µM 95% | [13]; at 100.0 µM 99% | [14]; at 33.0 µM 94% | [14]; at 100.0 µM 99% | [15]; [18] 98% | [15]; at 50.0 µM 99% | [16]; at 33.0 µM 97% | [16]; at 100.0 µM 98%
